TDP1 cell noCPT – qHTS for Inhibitors of human tyrosyl-DNA phosphodiesterase 1 (TDP1): qHTS in cells in absence of CPT; DT40 Tdp1-/- hTDP1 cells, no CPT, ATP luminescence, 48 h; Potency, µM (highest dose often 46.2 µM), for the others: at the top dose activity change, negative = growth inhibition, most hits filed as inhibitors; 420,000 compounds, 15% hits; further: potency means the concentration at half of the fitted maximal effect; on the % scale 0 is the no-effect control and ±100 the full control effect; nearly all actives have a fitted effect of over 55% in size
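DT40 Tdp1-/-;hTDP1 cells, no CPT (DMSO vehicle only), 400 cells/well; compounds pin-transferred; ≥48 hr, 37 °C; CellTiter-Glo 30 min RT dark, luminescence read.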
TDP1 cell CPT – growth inhibition of DT40 Tdp1-/-;hTDP1 cells with camptothecin (screen for TDP1 inhibitors); 420,000 compounds, 12% hits; Potency, µM (doses to about 46.2 µM), for the others: at the highest dose activity change, negative = growth inhibition, most hits filed as inhibitors; chicken DT40 Tdp1-/-;hTDP1 cells + 20 nM CPT, ATP luminescence, 48 h; further: potency means the concentration at half of the fitted maximal effect; on the % scale 0 is the no-effect control and ±100 the full control effect; nearly all actives have a fitted effect of over 55% in size
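Cell growth measured by CellTiter-Glo luminescence after a minimum 48 h, 37 C compound exposure with 20 nM CPT in Tdp1-knockout DT40 cells stably expressing hTDP1, seeded 400/well; qHTS titration format.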
ClpP mod – qHTS Assay for Activators of ClpP; ATP-dependent Clp protease proteolytic subunit (Bacillus subtilis (strain 168)), P80244; purified B. subtilis ClpP, FRET peptide cleavage, 20 min; Potency, µM (titrated, usually from 57.5 µM), without a hit: at the highest dose activity change, negative = active; 340,000 compounds, 1.9% hits; AID 651965, 2013; active means well fitted falling curve with a large enough effect; inconclusive means small, poorly fitted or top-dose-only effect; inactive means no such curve, though single readings can be large or run the other way; further: potency means the concentration at half of the fitted maximal effect; the source files actives as falling curves though it sought activators and does not explain the sign; nearly all actives have a fitted effect of over 65% in size
Target sequence (P80244 whole entry, looked up): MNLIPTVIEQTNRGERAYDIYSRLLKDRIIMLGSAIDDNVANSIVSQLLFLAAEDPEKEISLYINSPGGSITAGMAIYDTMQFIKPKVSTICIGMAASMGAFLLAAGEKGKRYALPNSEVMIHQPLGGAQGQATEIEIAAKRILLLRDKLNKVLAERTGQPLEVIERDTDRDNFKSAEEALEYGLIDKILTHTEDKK
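FRET quenching reversal measured ClpP activation: 10 microg/mL B. subtilis ClpP at pH 8 with the FRET-FV decapeptide, read at 430 nm after 320 nm excitation. The 20-min minus 0-min signal was scaled between DMSO/no-enzyme wells and ADEP (5.8 microM final).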
DRD3 antagonist – antagonists of human D3 dopamine receptor; P35462; D3R cells, DiscoveRx beta-arrestin luminescence, antagonist mode; active compounds read low; max response, negative = inhibition, %; 360,000 compounds, 2.5% hits; in the data active means max response below about -50%; inconclusive means no clear call, values can overlap the other calls; further: on the % scale 0 is the no-effect control and ±100 the full control effect
Target sequence (P35462 whole entry, looked up): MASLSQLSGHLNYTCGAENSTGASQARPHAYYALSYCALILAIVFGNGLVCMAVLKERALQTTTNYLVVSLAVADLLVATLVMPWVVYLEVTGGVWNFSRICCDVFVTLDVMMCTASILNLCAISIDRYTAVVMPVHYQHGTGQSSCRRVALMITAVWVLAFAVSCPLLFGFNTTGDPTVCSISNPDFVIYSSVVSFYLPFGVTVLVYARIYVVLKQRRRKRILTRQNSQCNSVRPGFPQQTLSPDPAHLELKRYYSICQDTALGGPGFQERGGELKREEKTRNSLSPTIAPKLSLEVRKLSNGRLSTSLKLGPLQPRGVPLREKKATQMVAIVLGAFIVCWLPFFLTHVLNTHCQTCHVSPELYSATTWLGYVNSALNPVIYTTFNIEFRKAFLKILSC
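Cells plated overnight at 1500 cells/well, then exposed to library compounds with dopamine controls for 90 minutes at 37 degrees C. DiscoveRx reagent added for 30–60 minutes at room temperature; luminescence read, quantitative HTS format.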
D3 ag – agonists of human D3 dopamine receptor | P35462 | D3R DiscoveRx beta-arrestin cells, luminescence, 90 min | max activation, % | 410,000 compounds, 0.58% hits | AID 652048; in the data active means max activation above about 30%; further: 0% is about no effect
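Agonist mode: compounds and dopamine controls were applied to plated cells for 90 min at 37 degrees C after an overnight attachment at 1500 cells/well. Luminescent read-out followed 30 - 60 minutes at room temperature with DiscoveRx detection reagent.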
IL1B secr inh – inflammasome signaling inhibition, IL-1 beta readout | activity change, % at 57.5 µM | 360,000 compounds, 4.7% hits | THP-1 LPS/ATP IL-1B secretion, AlphaLISA, 16 h; active compounds read low; in the data active means activity change below about -50%; inconclusive means mostly about -30% to -49%; further: on the % scale 0 is the no-effect control and ±100 the full control effect
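THP-1 cells pretreated 1 hr with compounds (up to 57.5 uM final), then stimulated with LPS (250 ng/mL final) plus ATP (1.25 mM final); secreted IL-1B measured by AlphaLISA after 16 hr, decreased signal indicating inhibition.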
* hit, by the source's call; u = inconclusive; x = not tested or not shown; [ ] = dose if it differs, or a comment. An excerpt weighted towards active compounds, which were near 21% of everything screened. Unless noted, the call rests on the fitted dose curve; in most records, active means well fitted inhibition curve with a large enough effect; inconclusive means small, poorly fitted or top-dose-only effect; inactive means flat fitted curve, though single readings scatter.

SMILES	TDP1 cell noCPT	TDP1 cell CPT	ClpP mod	DRD3 antagonist	D3 ag	IL1B secr inh
CCCS(=O)(=O)NC(=O)C1(C)CCCN(C(=O)c2c(C)noc2C)C1 (configuration not stated)	-8%	7%	-2%	0	-4	19
CCN(CC)C(=O)C1=C(C)N(Cc2ccccc2)C(=O)C(CC(=O)NCCCN(C)C)C1 (configuration not stated)	-12%	-3%	1%	8	-2	25
COC(=O)c1cc(Cl)c(NC(=O)/C=C/c2ccc(OC)c(OC)c2)cc1OC	23µM*	u	28µM*	34	27	-3
COc1cc(CCC(=O)N2CCN(c3ccc([N+](=O)[O-])cc3)CC2)cc(OC)c1OC	u	u	-1%	74	8	0
CCN(c1ccccc1)S(=O)(=O)c1ccc(C(=O)Nc2ccccn2)cc1	u	21µM*	2%	16	-1	-3
NC(=O)C(c1ccccc1)c1ccc(C(=O)c2ccccc2)cc1 (configuration not stated)	u	-18%	x	-7	0	u
O=C(CSc1nnc2scc(-c3ccccc3)n12)N1CCN(Cc2ccccc2)CC1	u	-28%	-2%	-17	-6	u
Cc1c(-c2ccccc2)[nH]n2c(=O)c3c(nc12)CCCC3	-5%	1%	25µM*	-2	-1	-24
O=C(C1CCCN(Cc2ccccc2)C1)N1CCc2ccccc2C1 (configuration not stated)	u	u	1%	-89*	-45	24
Cc1ccc(S(=O)(=O)N2CCCCC2CCNC(=O)C(=O)NCCc2ccco2)cc1 (configuration not stated)	4.1µM*	2.9µM*	-2%	-1	4	7
CCCOC(=O)Nc1nc2ccccc2o1	u	u	-2%	12	-6	18
O=C(NCCNc1ccnc2cc(Cl)ccc12)c1ccccc1F	4.1µM*	6.5µM*	-19%	-29	-13	-14
CCCC(=O)N(CCN(C(=O)CCC)c1ccccc1)c1ccccc1	21µM*	12µM*	6%	4	6	-21
Cc1cccc(-n2cc(-c3ccccc3)c3c(NC4CCCC4)ncnc32)c1	16µM*	u	-18%	x	9	x
CC(=O)N1c2ccc(S(=O)(=O)N3CCC(C(=O)NC4CCCCC4)CC3)cc2CC1C (configuration not stated)	10%	-16%	0%	0	1	70
COc1ccc(CNCC(O)(c2ccc(Cl)cc2)c2ccc(Cl)cc2)cc1	18µM*	15µM*	0%	6	0	-16
CCOC(=O)c1ccc(N2C(=O)c3n[nH]c(-c4cccs4)c3C2c2cccc(F)c2)cc1 (configuration not stated)	18µM*	u	-1%	x	6	x
CC(=O)Nc1ccc(NC(=O)c2ccccc2Nc2ccccc2)cc1	u	u	x	-1	-7	-4
CC(C)(C)C(=O)Nc1cccc2[nH]ncc12	-6%	-1%	-3%	-27	-5	1
N#Cc1cc(C(=O)c2cc(Cl)ccc2O)cn(CC2CCCO2)c1=O (configuration not stated)	21µM*	u	56%	0	0	-1
COc1ccc(C2(C)NC(=O)N(CC(=O)c3cc(C)n(C4CC4)c3C)C2=O)cc1OC (configuration not stated)	13µM*	18µM*	-8%	0	-1	7
COC(=O)c1ccccc1S(=O)(=O)N1CCn2cccc2C1C (configuration not stated)	-7%	-14%	-2%	-16	-4	-78*
COc1ccc(OC)c(CNC(=O)CCn2nc(C)c3c(C)n(-c4ccccc4)nc3c2=O)c1	10%	-4%	-1%	2	2	9
O=C1C(c2ccnc3ccccc23)=C(O)c2ccccc21	12µM*	13µM*	0%	42	-7	23
CN(C)S(=O)(=O)c1cccc(C(=O)C2=C3SC=C(c4ccccc4)N3CC2)c1	23µM*	u	-2%	-12	5	7
CCOC(=O)C1CCN(C(=O)CN2c3ccc(C(C)C)cc3-c3ccccc3S2(=O)=O)CC1	u	21µM*	0%	x	8	x
CC(C)(C)OC(=O)NCCCCCNC(=O)c1[nH]cnc1C(=O)N[C@@H](Cc1ccccc1)C(=O)OCc1ccccc1	u	u	0%	5	6	u
Cc1ccc(Nc2nc(Cl)c(C=O)s2)cc1Cl	u	u	x	1	0	-102*
